# KinaseGlo FLuc: Kinase-Glo luciferase inhibition (counter-screen). Q27757. Potency, µM (doses to about 38.3 µM), for the others: at the highest dose activity change, negative = inhibition, usual class: inhibitors. 200,000 tested, 0.28% active. AID 1379. Kinase-Glo luciferase, ATP luminescence, 8 min; also: % is scaled to controls: 0 for no effect and ±100 for the full control effect; nearly all actives have a fitted effect of over 60% in size
#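 Light output from Kinase-Glo luciferase with luciferin and 10 uM ATP in 50 mM imidazole pH 7.2, KCl, MgCl2, Tween 20, BSA; compound pin-delivered, 8-min ambient incubation, then luminescence read.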
# NPC1 promoter act: activates the NPC1 promoter; Huh7 NPC1 promoter luciferase reporter, 24 h; Potency, µM (top dose mostly 9.22 µM), for the others: top-dose activation, usual class: activators; 320,000 tested, 2.4% active; also: % of control where 0% means no effect; nearly all actives have a fitted effect of over 60% in size
#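 Quantitative HTS used a cell-based reporter: Huh7 cells stably bearing the NPC1 promoter upstream of luciferase were treated with compounds for 24 h, and promoter activation was read as luminescence.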
# Rab9 prom act: Rab9 promoter activation; Huh7 Rab9 promoter-luciferase reporter, luminescence, 24 h; Potency, µM (top dose mostly 9.22 µM), for inactives: top-dose activation, negative = inhibition, usual class: activators; AID 485297; 320,000 tested, 2.8% active; also: % of control where 0% means no effect; nearly all actives have a fitted effect of over 60% in size
#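 Huh7 cells stably carrying Rab9 promoter–luciferase reporter, plated 1500 cells/well, compound added after 2 h and incubated 24 h at 37 °C; luciferase luminescence then read after 10 min with detection reagent.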
# FLuc modulator: inhibits or activates purified firefly luciferase, miR-21 counter-screen; P08659; purified FLuc, Km substrates, luminescence inhibition; Potency, µM (highest dose often 57.5 µM), for inactives: at the highest dose activity change, negative = inhibition, usual class: inhibitors; 360,000 tested, 6.9% active;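 also: plate controls were vehicle for no effect and reference inhibitor for full effect; nearly all actives have a fitted effect of over 55% in size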
# Target sequence (P08659 whole entry, looked up): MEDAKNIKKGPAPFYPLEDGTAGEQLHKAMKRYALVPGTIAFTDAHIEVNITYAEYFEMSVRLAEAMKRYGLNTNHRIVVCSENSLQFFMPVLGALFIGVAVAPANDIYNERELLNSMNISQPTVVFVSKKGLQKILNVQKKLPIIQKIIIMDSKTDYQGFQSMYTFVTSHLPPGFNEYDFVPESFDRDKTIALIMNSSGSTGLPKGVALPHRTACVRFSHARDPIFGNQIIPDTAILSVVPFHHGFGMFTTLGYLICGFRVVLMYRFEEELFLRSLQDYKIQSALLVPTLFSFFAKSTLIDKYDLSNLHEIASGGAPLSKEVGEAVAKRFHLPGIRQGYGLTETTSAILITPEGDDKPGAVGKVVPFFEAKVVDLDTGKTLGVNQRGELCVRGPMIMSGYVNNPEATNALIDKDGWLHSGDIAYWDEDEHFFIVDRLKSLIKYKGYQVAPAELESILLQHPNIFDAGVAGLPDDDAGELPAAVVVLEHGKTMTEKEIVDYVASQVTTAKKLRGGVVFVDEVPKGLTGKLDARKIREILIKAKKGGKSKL
#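 Purified P. pyralis luciferase, 10 nM final, with Km-level 10 uM D-luciferin and 10 uM ATP in 50 mM Tris acetate pH 7.5, 10 mM Mg acetate, 0.01% Tween-20, 0.05% BSA; 6-point qHTS titration about 60 µM downward; luminescence read.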
# SMN2 splice up: SMN2 splice variant enhancement; Potency, µM (highest dose often 46.1 µM), for inactives: top-dose activity change, positive = activation, actives largely listed as activators; HEK293 SMN2-luciferase splicing reporter, luminescence, 30-36 h; 210,000 tested, 2.8% active; also: % of control where 0% means no effect; nearly all actives have a fitted effect of over 55% in size
#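 HEK293 cells carry an SMN2 […]–luciferase reporter in which exon 7 inclusion puts luciferase in frame. Cells were plated 10-12 h before compound addition, then incubated 30-36 h at 37C. ONE-Glo luminescence was read; sodium butyrate at 4.5 mM final served as control.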
# ELG1 genotox: inducers of genotoxicity in HEK293T ELG1-luciferase cells. HEK293T ELG1-luciferase reporter, luminescence, 16 h. Potency, µM (titrated, usually from 46 µM), for inactives: at the top dose activity change, positive = activation, usual class: activators. 330,000 tested, 1.3% active; also: % of control where 0% means no effect; nearly all actives have a fitted effect of over 60% in size
#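 Cells (2,000/well) expressing the ELG1-luciferase fusion are dosed by pin tool and kept 16 hr at 37 °C, 5% CO2. Signal comes from ONE-Glo luciferase reagent after 30 min at room temperature.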
# * marks the source's active call; other numbers are inactive results; ? = inconclusive; . = no result given. This is a sample that favours compounds with a hit; in the whole collection about 7.4% have one here. Calls follow the shape of the dose curve; as a rule, active = well fitted curve in the direction sought with a large enough effect; inconclusive = small, poorly fitted or top-dose-only effect, or another doubt; inactive = no such curve, though single readings can be large; an effect the other way counts as inactive or inconclusive. Potency is read from the fitted curve at half-maximal effect.
SMILES,KinaseGlo FLuc,NPC1 promoter act,Rab9 prom act,FLuc modulator,SMN2 splice up,ELG1 genotox
Cc1nn2c(=O)cc(COC(=O)c3cccc(NC(=O)c4ccc(F)cc4)c3)nc2s1,.,.,.,-5%,.,.
NC(=O)c1cc(-c2csc(-c3cccnc3)n2)ccc1O,.,24%,4%,?,.,4%
CCCN1C(=O)S/C(=C/c2ccc(N3CCOCC3)o2)C1=O,.,25%,?,?,.,?
Cc1cccc(OCC(=O)Nc2ccc3c(c2)OCO3)c1C,-1%,9%,7%,19µM*,0%,9%
O=C(CC1NCCNC1=O)Nc1cccc(F)c1 (stereo not given),.,.,.,1%,10%,.
COc1ccc(C(=O)Nc2nnc(S(=O)(=O)N3CCCc4ccccc43)s2)cc1,.,.,.,-5%,.,.
CCOC(=O)c1c(-c2ccccc2)nc2cc(C)ccn12,-6%,?,?,11µM*,25%,13%
CCOC(=O)CNC(=O)c1cc2c(=O)n(CC)c3ccccc3c2s1,.,.,.,4%,8%,.
CC1=NN(C(N)=S)C(=O)C1N=Nc1ccc(F)cc1 (stereo not given),.,2.5µM*,3.5µM*,11µM*,.,23µM*
Cc1ccc(O)c(NC(=S)NC(=O)CC(C)C)c1,-5%,?,?,17µM*,13µM*,?
Cc1noc(NS(=O)(=O)c2ccc(NC(=O)c3ccc(Br)cc3)cc2)c1C,.,.,.,21µM*,-1%,.
CCC(=O)N1CCc2cc(Br)cc(S(=O)(=O)CCC(=O)NCc3ccccc3)c21,.,.,.,5%,16%,.
Cc1csc(NC(=O)c2cccs2)n1,-19%,?,?,?,11µM*,?
O=C(COc1ccccc1)Nc1cccc(S(=O)(=O)N2CCCC2)c1,.,7%,5%,-1%,.,-3%
COC(=O)/C(=C/c1ccc(OC)cc1)NC(=O)c1ccco1,3%,-2%,1%,-2%,-6%,0%
O=C(Nc1ccc(N2CCCCCC2)cc1)c1ccc[nH]1,.,1.1µM*,0.4µM*,.,.,?
CCCOC(=O)Nc1ccc(N2CCCCC2)cc1,-7%,.,.,3µM*,14µM*,.
C=C(C[C@]1(C(=O)OC)CC2(CC=C(C)C)C(=O)C(C(=O)CC(C)C)=C(O)C(CC=C(C)C)(C1)C2=O)C(=O)OC (stereo not given in full),0%,.,.,.,-21%,.
CCOC(=O)c1sc2nc(NC(=O)C(C)(C)C)sc2c1C,-5%,0.89µM*,1.3µM*,2.7µM*,?,2.6µM*
O=C(c1ccc(OC(F)(F)F)cc1)c1ncc[nH]1,.,?,3.5µM*,?,.,?
Cc1cccc(C(=O)Nc2ccc(OCc3cc(=O)n4ccc(C)cc4n3)cc2)c1,.,.,.,-6%,.,.
CC(=O)Nc1cccc(NC(=O)C(=O)c2cn(CC(=O)N3CCCCC3)c3ccccc23)c1,-6%,22%,?,8.5µM*,17%,8%
Cc1ccc(C2=NN3C(C2)c2ccccc2OC32C(=O)Nc3ccccc32)cc1 (stereo not given),-2%,2.5µM*,?,15µM*,?,?
O=C(CSc1nnc(NC(=O)c2cccc(F)c2)s1)NCC1CCCO1 (stereo not given),.,15%,23%,6µM*,.,21%
COc1cccc(-c2nc3ccccc3s2)c1,-3%,13%,?,0.85µM*,?,2.1µM*
SMILES,KinaseGlo FLuc,NPC1 promoter act,Rab9 prom act,FLuc modulator,SMN2 splice up,ELG1 genotox
COc1cccc(-c2cc(C(=O)NCc3ccc(F)cc3)no2)c1,.,.,.,-12%,-3%,.
COc1ccc(C(=O)Cc2nnc(C)s2)cc1,-4%,?,?,19µM*,?,?
CCOc1ccc(NC(=O)CSc2ncc3c(n2)-c2ccccc2N(C)S3(=O)=O)cc1,.,.,.,-2%,.,.
CC1=NN(C(N)=S)C(=O)C1N=Nc1ccc([N+](=O)[O-])cc1 (stereo not given),.,?,?,3.4µM*,.,?
CCN(c1cccc(C)c1)S(=O)(=O)c1nnc(NC(=O)C2CCCCC2)s1,.,.,.,15µM*,.,.
COc1ccc(NC2CCCN(C(=O)CN3CCOC3=O)C2)cc1OC (stereo not given),.,-3%,-7%,1%,.,-2%
O=C(Nc1ccc(F)c(Cl)c1)C1CCCCC1,.,1%,7%,-18%,.,-1%
